Measurements taken from PubChem BioAssay AID463173 (ICCB-Longwood Screening Facility, Harvard Medical School, 2010).
In all, about 52,000 compounds went through this assay and about 1,700 (3.3%) were called active. The sample as a whole holds a higher share of actives than the screen did. A number with no mark means an inactive call. Rule as the data show it: active = survival mostly below about 52% (no sharp cut-off); inactive = mostly above about 56%.

Each compound was assayed on Wild type (assay: growth inhibition of S. aureus wild type versus tarO mutant, primary screen, teichoic acid synthesis inhibitors, RN4220, OD600 (AID 463173)). Conditions: S. aureus RN4220 wild type/DeltatarO growth, OD600, 18 h, stronger effect = lower value, screened at 18.75 µg/mL (by protocol).
CCOC(=O)c1c(C)n(-c2ccccc2)c2ccc(OC(=O)c3cccc(C)c3)cc12 gave a survival of 50%.
Compound O=S1(=O)c2ccccc2N(Cc2ccccc2Cl)c2ccccc21 has a survival of 80%.
O=C(CCn1cnc2onc(-c3ccc(F)cc3)c2c1=O)N1CCN(c2ccccc2)CC1 was tested, and the survival was 75%.
In the case of COC(=O)c1c(NC(=O)CCCOc2ccccc2)sc2c1CCC(C)C2 (configuration not stated), the survival is reported as 20%.
For CCCCN(C)C(=O)Cn1c(SCC(=O)Nc2ccc(C)c(C)c2)nc2ccccc21, the survival was 14% (active).
For O=C(COCc1cc(-c2ccc(F)cc2)on1)Nc1cccc(Cl)c1Cl, the survival was 64%.
In the case of Cc1ccccc1NC(=O)c1c(NC(=O)c2ccccc2F)sc2c1CCC(C)C2 (configuration not stated), the survival is reported as 82%.
Compound COc1ccccc1C(=O)Nc1nnc(SCc2cc(=O)c3ccccc3[nH]2)s1 has a survival of 72%.
For Cc1ccc(-c2cnc(NCc3ccc(C(F)(F)F)cc3)n2C)cc1, the survival was -13% (active).
With Cc1ccc(Nc2nc3nonc3nc2Nc2cccc(C(F)(F)F)c2)cc1Cl the survival was 0% (active).
Compound CCC(C(=O)Nc1cc(C)ccc1OC)n1nnc(C(=O)OC)c1C(=O)OC (configuration not stated) has a survival of 89%.
Work on CS(=O)(=O)c1ccc(-c2nnc(NC(=O)c3ccc4c(c3)OCCO4)o2)cc1 yielded a survival of 75%.
O=C(CN1C(=O)c2ccccc2Sc2ccc(C(=O)N3CCOCC3)cc21)Nc1ccc(Cl)cc1F showed a survival of 73%.
In the case of Cc1cc(C)cc(NC(c2nnc(-c3cccc(F)c3)o2)c2ccc(F)cc2Cl)c1 (configuration not stated), the survival is reported as 37%.
NC(=O)CSc1nnc(C2CC2)n1Cc1ccccc1 showed a survival of 93%.
With Cc1ccc(-n2c(=O)c3cccnc3n2CC(=O)Nc2ccc(Br)cc2)cc1C the survival was 57%.
For Cn1nnc2c(NCc3ccccc3)ncnc21, the survival was 0% (active).
Compound Cn1c(=O)cc(OCC(=O)NCc2ccc(F)cc2Cl)c2ccccc21 has a survival of 117%.
For Cc1cccc(C(CC(=O)NCC2(c3ccccc3)CCCC2)c2ccccc2)c1O (configuration not stated), the survival was 2% (active).
In the case of CCOc1ccccc1NC(=O)Cn1c(=O)ccc2cc(S(=O)(=O)N3CCCC3)ccc21, the survival is reported as -3% (active).
CCCN(C(=O)c1cc2c(s1)-c1c(C)cccc1OC2)c1ccc(OCC)cc1 showed a survival of 95%.
CCOC(=O)c1cnc2ccc(OC)cc2c1Nc1cccc(C(C)=O)c1 was tested, and the survival was 2% (active).
COc1ccc(-c2noc(CCC(=O)NCc3ccc(C)cc3)n2)cc1 was tested, and the survival was 94%.
CC(C)n1c(N2CCN(Cc3ccc(Cl)cc3)CC2)nc2ccccc21 was tested, and the survival was 128%.
CCc1ccc(NC(=O)CN2C(=O)c3ccccc3Sc3ccc(C(=O)N4CCCC4)cc32)cc1 gave a survival of 82%.
Cc1ccc(C2Nc3ccccc3-n3c(-c4ccccc4)c4c(=O)n(C)c(=O)n(C)c4c32)cc1 (configuration not stated) was tested, and the survival was -8% (active).
CN1C=CC=C/C1=C1\SC(=S)N(C2CCCCC2)C1=O was tested, and the survival was 120%.
CCc1nn2c(=O)c(S(=O)(=O)Nc3ccc(C)cc3C)c(C)nc2s1 gave a survival of 75%.
For Nc1cccc(Cl)c1N1CCOCC1, the survival was 110%.
CCOC(=O)c1c(NC(=O)COc2ccc(OC)cc2)sc(C(=O)N(CC)CC)c1C was tested, and the survival was -8% (active).
Cc1ccccc1CN1c2ccccc2-c2nc(SCC(=O)NCCc3ccccc3)ncc2S1(=O)=O was tested, and the survival was 53%.
In the case of CC(C)c1ccc(Nc2c(-c3ccccc3O)nc3cnccn23)cc1, the survival is reported as 61%.
Compound COc1ccccc1Nc1sc(C(=O)c2ccc3c(c2)OCO3)c(N)c1S(=O)(=O)c1ccccc1 has a survival of 83%.
Work on COc1ccc(Nc2c(-c3ccccn3)nc3ccc(Cl)cn23)cc1 yielded a survival of 96%.
Cc1nnc(C)c2c(C)n(-c3ccc4c(c3)OCO4)c(C)c12 showed a survival of 111%.
For CC(=O)c1ccc(C(=O)N(Cc2cccnc2)c2nc3c(C)c(C)ccc3s2)cc1, the survival was -3% (active).
With Cc1ccccc1OCCCn1c(CCNC(=O)C2CCCCC2)nc2ccccc21 the survival was 65%.
COc1ccc(OC)c(C2NC(=O)NC(C)=C2C(=O)Nc2ccc(F)cc2)c1 (configuration not stated) showed a survival of 81%.
With COc1ccc2oc(=O)c(C(=O)Nc3cccc(C(=O)O)c3)cc2c1 the survival was 68%.
With COC(=O)CCN(C(=O)c1c(C)oc2ncnc(N3CCOCC3)c12)c1ccccc1 the survival was 0% (active).
Compound O=C(Nc1ccc(N2CCC(N3CCCCC3)CC2)c(C(=O)O)c1)c1ccc(Br)cc1 has a survival of 75%.
For CCCN1CCN(CC2=C(C(=O)OCC)C(c3ccc(OC(C)C)cc3)NC(=O)N2)CC1 (configuration not stated), the survival was 72%.
With Cc1cccc(Cc2c(C)nc3c(-c4ccccc4)c(C)[nH]n3c2=O)c1 the survival was 4% (active).
For CSc1ccc(-c2nc3ncccn3c2Nc2ccc(C)c(C)c2)cc1, the survival was 60%.
Work on CCOc1ccc(C2CC(=O)Nc3c2c(=O)[nH]c2ncnn32)cc1 (configuration not stated) yielded a survival of 68%.
CCc1ccccc1NC(=O)CC(c1ccc(F)cc1)N1Cc2ccccc2C1=O (configuration not stated) showed a survival of 121%.
Cc1[nH]c(=O)[nH]c(=O)c1CSCC(=O)O gave a survival of 108%.
COc1ccc(CCNC(=O)CN2C(=O)COc3ccc(C)cc32)cc1OC was tested, and the survival was 71%.
Work on Cc1cc(C)c(Cn2c3ccccc3c3cnn(CC(=O)NC4CCCCCC4)c(=O)c32)c(C)c1 yielded a survival of 127%.
Work on O=C(Cn1c(=O)c2ccccc2n(CC(=O)Nc2ccc(F)cc2)c1=O)NCCc1ccccc1 yielded a survival of 127%.
In the case of Cc1ccc2c(CNCCc3ccccc3)c(C(=O)O)n(Cc3ccccc3C)c2c1, the survival is reported as 1% (active).
For CCCCOc1cccc(C2c3c(oc4ccccc4c3=O)C(=O)N2c2ccccn2)c1 (configuration not stated), the survival was 68%.
In the case of COc1ccc(-c2cc(C(F)(F)F)c(C#N)c(SCC(=O)Nc3cccc(C)c3)n2)cc1, the survival is reported as 74%.
Work on O=C(CCc1cn(Cc2ccccc2F)c2ccccc12)NCc1ccc(Cl)cc1 yielded a survival of 81%.
In the case of CS(=O)(=O)c1ccccc1-c1nnc(NC(=O)c2ccc3c(c2)OCCO3)o1, the survival is reported as -6% (active).
C=CCc1ccccc1OCC(O)CN1CCN(c2ccccc2)CC1 (configuration not stated) was tested, and the survival was 54%.
In the case of Cc1ccc(CCNC(=O)Cn2c(-c3cccs3)cc3ccccc32)cc1, the survival is reported as 119%.
Cc1cc(-c2nc3ncccc3o2)ccc1NC(=O)COc1cc(C)c(Cl)c(C)c1 showed a survival of 80%.
Cc1ccc(C)c(N2CCN(c3nc4ccccc4n4c(C)nnc34)CC2)c1 gave a survival of 87%.
CCOC(=O)c1c(-c2ccc(C)cc2)csc1NC(=O)c1nc(SC(C)C)ncc1Cl showed a survival of 85%.
O=C(COc1ccccc1F)Nc1ccccc1OCc1cc(=O)n2ccccc2n1 showed a survival of 79%.
For O=C(C1CCN(c2nc3ccccc3[nH]2)CC1)N1CCN(c2cccc(Cl)c2)CC1, the survival was 0% (active).
With O=C(NCCCN1CCCCC1)c1ccc2c(c1)sc1nc(-c3ccc(F)cc3)cn12 the survival was 43%.
COc1ccc(-c2cc(C(=O)Nc3c(Cl)cccc3Cl)no2)cc1OC was tested, and the survival was 79%.
For O=C(NCc1cccc(Cl)c1)c1cnc(N2CCCCC2)c2ccccc12, the survival was 89%.
O=C(CN1C2=NCCN2c2ccccc21)C12CC3CC(CC(C3)C1)C2 was tested, and the survival was 98%.
COc1ccc(-c2noc(N3CCC(C(=O)N4CCN(c5ccccc5F)CC4)CC3)n2)cc1 gave a survival of 108%.
C=Cc1ccc(Cn2c(C(=O)O)c(CNCc3ccc(F)cc3)c3ccc(C)cc32)cc1 showed a survival of 68%.
For COc1nc(C)ccc1-c1noc(-c2ccccc2)n1, the survival was 100%.
In the case of Cc1cn2c(=O)cc(COC(=O)c3cccc(NC(=O)c4ccccc4C)c3)nc2s1, the survival is reported as 71%.
In the case of CCOc1ccc(NC(=O)Cn2c(=O)oc3cc(S(=O)(=O)NC4CCCC4)ccc32)cc1, the survival is reported as 81%.
Cc1cc2n(n1)C(c1ccccc1)Nc1ccccc1-2 (configuration not stated) was tested, and the survival was 123%.
Compound Cc1ccc(C2Nc3ccccc3-n3c(-c4ccccc4)c4c(=O)n(C)c(=O)n(C)c4c32)o1 (configuration not stated) has a survival of 74%.
For COc1nnc(-c2ccc(N3CCCCC3)c(NC(=O)c3ccccc3)c2)c2ccccc12, the survival was -6% (active).
CCOC(=O)c1ccccc1NS(=O)(=O)c1c(-c2ccc(C)cc2)csc1C(=O)OC showed a survival of 134%.
In the case of COc1ccccc1N1CCN(CC(O)COc2cc(C)cc(C)c2)CC1 (configuration not stated), the survival is reported as 82%.
In the case of Oc1c(C(c2ccc(F)cc2)N2CCN(Cc3ccccc3)CC2)sc2nc(-c3ccco3)nn12 (configuration not stated), the survival is reported as 89%.
COc1cccc(C(=O)Nc2nc(-c3nnn(-c4ccccc4C(F)(F)F)c3C)ns2)c1 gave a survival of 76%.
Work on O=C(Nn1c(Cc2ccccc2)nc2ccccc2c1=O)c1ccco1 yielded a survival of 107%.
CC1=C(C(=O)Nc2ccc(C)cc2C)C(c2cccs2)n2nc(SCc3cccc(C)c3)nc2N1 (configuration not stated) gave a survival of 126%.
With Cc1cccc(NC(=O)CSC2=Nc3ccccc3C3=NC(CC(=O)NCc4cccs4)C(=O)N23)c1 (configuration not stated) the survival was 81%.
Cc1cc(C)cc(NC(=O)CCCc2nnc3n(CC(C)C)c(=O)c4sccc4n23)c1 showed a survival of 97%.
Work on CCc1nn(CC(=O)NCCc2ccc(OC)c(OC)c2)c(=O)c2cc3occc3n12 yielded a survival of 147%.
With COc1ccccc1N1CCN(C(=O)C2CCN(S(=O)(=O)Cc3ccccc3)CC2)CC1 the survival was 84%.
For CCC1CCCCN1CCCNC(=O)c1[nH]c2ccccc2c1Sc1ccc(Cl)cc1 (configuration not stated), the survival was -1% (active).
Work on COc1ccc(/C=C/c2noc(-c3ccccc3O)n2)cc1OC yielded a survival of 136%.
For CCCCC(=O)Nc1ccc(OCc2cc(=O)n3c(C)csc3n2)cc1, the survival was 87%.
